About 2,000 (36%) of roughly 5,500 compounds were called active. Inconclusive results (about 18%) are left out. Cut-off read from the data, not from the text of the source: active = normalized growth mostly below about 0.91 (no sharp cut-off); inconclusive = no clear call, values can overlap the other calls; inactive = mostly above about 0.92. Some of the results follow.
Test: chemical genetic growth profiling, strain panel (AID 1159580);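 note: tested at 20 µM; growth read once vehicle control cultures reached saturation at 30 °C; 1 = growth at the plate median or of vehicle wells; lower values mean less growth of the strain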
Settings: growth OD
[1] = S. cerevisiae deletion strains, locus YDL101C, strain DUN1, hits give low values
[2] = S. cerevisiae deletion strains, locus YHR030C, strain SLT2, hits give low values

Measured: normalized growth

CC(=O)c1csc(-c2ccc(C(F)(F)F)cc2)n1
inactive: S. cerevisiae deletion strains, locus YAL013W, strain DEP1, hits give low values 0.947 | S. cerevisiae deletion strains, locus YBR229C, strain ROT2, hits give low values 0.965 | [1] 0.977 | S. cerevisiae deletion strains, locus YDR150W, strain NUM1, hits give low values 0.977 | S. cerevisiae deletion strains, locus YEL061C, strain CIN8, hits give low values 0.967 | S. cerevisiae deletion strains, locus YGR078C, strain PAC10, hits give low values 0.949 | [2] 0.761 | S. cerevisiae deletion strains, locus YHR087W, strain rtc3, hits give low values 0.964 | S. cerevisiae deletion strains, locus YJR043C, strain POL32, hits give low values 0.988 | S. cerevisiae deletion strains, locus YJR075W, strain HOC1, hits give low values 0.928 | S. cerevisiae deletion strains, locus YKL190W, strain CNB1, hits give low values 0.994 | S. cerevisiae deletion strains, locus YLR039C, strain RIC1, hits give low values 0.882 | S. cerevisiae deletion strains, locus YLR058C, strain SHM2 (second series), hits give low values 0.955 | S. cerevisiae deletion strains, locus YLR262C, strain YPT6, hits give low values 0.943 | S. cerevisiae deletion strains, locus YML094W, strain GIM5, hits give low values 0.898 | S. cerevisiae deletion strains, locus YMR219W, strain ESC1, hits give low values 0.977 | S. cerevisiae deletion strains, locus YMR263W, strain SAP30, hits give low values 0.979 | S. cerevisiae deletion strains, locus YNL128W, strain TEP1, hits give low values 0.99 | S. cerevisiae deletion strains, locus YNL153C, strain GIM3, hits give low values 0.954 | S. cerevisiae deletion strains, locus YNL298W, strain CLA4 (second series), hits give low values 0.911 | S. cerevisiae deletion strains, locus YNL322C, strain KRE1, hits give low values 0.971 | S. cerevisiae deletion strains, locus YNR030W, strain Alg12, hits give low values 0.943 | S. cerevisiae deletion strains, locus YPL055C, strain LGE1, hits give low values 0.892 | S. cerevisiae deletion strains, locus YPR135W, strain CTF4, hits give low values 0.658 | S. cerevisiae strains, strain wild type, hits give low values 0.997
active: S. cerevisiae deletion strains, locus YLR085C, strain ARP6, hits give low values 0.762 | S. cerevisiae deletion strains, locus YPL241C, strain CIN2, hits give low values 0.841

O=C(NNC(=O)c1csc(-c2cccs2)n1)c1ccc(C(F)(F)F)cc1
active: [1] 0.901 | S. cerevisiae deletion strains, locus YDL214C, strain PRR2, hits give low values 0.657 | S. cerevisiae deletion strains, locus YDR477W, strain SNF1, hits give low values 0.572 | S. cerevisiae deletion strains, locus YGR092W, strain DBF2, hits give low values 0.154 | [2] 0.198 | S. cerevisiae deletion strains, locus YHR079C, strain IRE1, hits give low values 0.181 | S. cerevisiae deletion strains, locus YJL095W, strain BCK1, hits give low values 0.345 | S. cerevisiae deletion strains, locus YJL157C, strain FAR1, hits give low values 0.612 | S. cerevisiae deletion strains, locus YJR066W, strain TOR1 (second series), hits give low values 0.14 | S. cerevisiae deletion strains, locus YKL067W, strain YNK1, hits give low values 0.713 | S. cerevisiae deletion strains, locus YKL101W, strain HSL1, hits give low values 0.59 | S. cerevisiae deletion strains, locus YLR113W, strain HOG1, hits give low values 0.677 | S. cerevisiae deletion strains, locus YLR133W, strain CKI1, hits give low values 0.592 | S. cerevisiae deletion strains, locus YMR205C, strain PFK2 (second series), hits give low values 0.666 | S. cerevisiae deletion strains, locus YNL020C, strain ARK1, hits give low values 0.492 | S. cerevisiae deletion strains, locus YNL183C, strain NPR1, hits give low values 0.5 | S. cerevisiae deletion strains, locus YNL307C, strain MCK1 (second series), hits give low values 0.286 | S. cerevisiae deletion strains, locus YOR231W, strain MKK1, hits give low values 0.29 | S. cerevisiae deletion strains, locus YPL031C, strain PHO85, hits give low values 0.512 | S. cerevisiae deletion strains, locus YPL153C, strain RAD53, hits give low values 0.57 | S. cerevisiae deletion strains, locus YPL256C, strain CLN2, hits give low values 0.558
inactive: S. cerevisiae deletion strains, locus YAR019C, strain CDC15, hits give low values 0.972 | S. cerevisiae deletion strains, locus YBL105C, strain PKC1, hits give low values 0.967 | S. cerevisiae deletion strains, locus YBR135W, strain CKS1, hits give low values 0.955 | S. cerevisiae deletion strains, locus YBR136W, strain MEC1, hits give low values 0.979 | S. cerevisiae deletion strains, locus YBR160W, strain CDC28, hits give low values 0.965 | S. cerevisiae deletion strains, locus YDL017W, strain CDC7, hits give low values 0.961 | S. cerevisiae deletion strains, locus YDL028C, strain MPS1, hits give low values 0.958 | S. cerevisiae deletion strains, locus YDL108W, strain KIN28, hits give low values 0.972 | S. cerevisiae deletion strains, locus YDL132W, strain cdc53, hits give low values 0.946 | S. cerevisiae deletion strains, locus YDR052C, strain DBF4, hits give low values 0.964 | S. cerevisiae deletion strains, locus YDR054C, strain cdc34, hits give low values 0.961 | S. cerevisiae deletion strains, locus YDR226W, strain ADK1, hits give low values 0.967 | S. cerevisiae deletion strains, locus YER123W, strain YCK3, hits give low values 0.75 | S. cerevisiae deletion strains, locus YER133W, strain GLC7, hits give low values 0.863 | S. cerevisiae deletion strains, locus YFL009W, strain cdc4, hits give low values 0.967 | S. cerevisiae deletion strains, locus YFL029C, strain CAK1, hits give low values 0.959 | S. cerevisiae deletion strains, locus YFR003C, strain YPI1, hits give low values 0.964 | S. cerevisiae deletion strains, locus YFR019W, strain FAB1, hits give low values 0.99 | S. cerevisiae deletion strains, locus YFR028C, strain CDC14, hits give low values 0.949 | S. cerevisiae deletion strains, locus YGR040W, strain KSS1, hits give low values 0.832 | S. cerevisiae deletion strains, locus YGR052W, strain FMP48, hits give low values 0.779 | S. cerevisiae deletion strains, locus YHR082C, strain KSP1, hits give low values 0.838 | S. cerevisiae deletion strains, locus YHR205W, strain SCH9, hits give low values 0.695 | S. cerevisiae deletion strains, locus YIL147C, strain SLN1, hits give low values 0.973 | S. cerevisiae deletion strains, locus YJL128C, strain PBS2, hits give low values 0.948 | S. cerevisiae deletion strains, locus YJR016C, strain ILV3, hits give low values 0.969 | S. cerevisiae deletion strains, locus YJR066W, strain TOR1, hits give low values 0.486 | S. cerevisiae deletion strains, locus YKL048C, strain ELM1, hits give low values 0.91 | S. cerevisiae deletion strains, locus YKL193C, strain SDS22, hits give low values 0.963 | S. cerevisiae deletion strains, locus YKL203C, strain TOR2, hits give low values 0.913 | S. cerevisiae deletion strains, locus YLR403W, strain SFP1, hits give low values 0.884 | S. cerevisiae deletion strains, locus YML070W, strain DAK1, hits give low values 0.887 | S. cerevisiae deletion strains, locus YMR001C, strain CDC5, hits give low values 0.949 | S. cerevisiae deletion strains, locus YMR277W, strain FCP1, hits give low values 0.957 | S. cerevisiae deletion strains, locus YNL006W, strain LST8, hits give low values 0.96 | S. cerevisiae deletion strains, locus YNL161W, strain CBK1, hits give low values 0.959 | S. cerevisiae deletion strains, locus YNL207W, strain RIO2, hits give low values 0.955 | S. cerevisiae deletion strains, locus YNL222W, strain SSU72, hits give low values 0.963 | S. cerevisiae deletion strains, locus YOL078W, strain AVO1, hits give low values 0.966 | S. cerevisiae deletion strains, locus YOL136C, strain PFK27, hits give low values 0.805 | S. cerevisiae deletion strains, locus YOR061W, strain CKA2, hits give low values 0.821 | S. cerevisiae deletion strains, locus YOR119C, strain RIO1, hits give low values 0.877 | S. cerevisiae deletion strains, locus YOR329C, strain SCD5, hits give low values 0.959 | S. cerevisiae deletion strains, locus YPL204W, strain HRR25, hits give low values 0.723 | S. cerevisiae deletion strains, locus YPL209C, strain IPL1, hits give low values 0.964 | S. cerevisiae deletion strains, locus YPR025C, strain CCL1, hits give low values 0.954 | S. cerevisiae deletion strains, locus YPR106W, strain ISR1, hits give low values 0.959 | S. cerevisiae deletion strains, locus YPR111W, strain DBF20, hits give low values 0.974 | S. cerevisiae deletion strains, strain NNK1, hits give low values 0.974 | S. cerevisiae deletion strains, strain TSCII, hits give low values 0.943

Reference: PubChem BioAssay AID1159580 (chemical genetic matrix, 2015)
